PubChem BioAssay AID1159580 (chemical genetic matrix, 2015)
In all, about 5,500 compounds went through this assay and about 2,000 (36%) were called active. Inconclusive results (about 18%) are left out. Cut-off read from the data, not from the text of the source: active = normalized growth mostly below about 0.91 (no sharp cut-off); inconclusive = no clear call, values can overlap the other calls; inactive = mostly above about 0.92. This is one part of the list.

Assay: chemical genetic growth profiling, strain panel (AID 1159580);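 note: tested at 20 µM; growth read once vehicle control cultures reached saturation at 30 °C; 1 = growth at the plate median or of vehicle wells; lower values mean less growth of the strain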
Conditions: S. cerevisiae deletion strains, growth OD
[1] = locus YDR150W, strain NUM1, active compounds read low
[2] = locus YGR078C, strain PAC10, active compounds read low
[3] = locus YJR075W, strain HOC1, active compounds read low
[4] = locus YMR263W, strain SAP30, active compounds read low

Measured: normalized growth

OC[C@H]1O[C@@H](n2cnc3c(NCCc4ccccc4)ncnc32)C(O)[C@H]1O (some centres undefined)
inactive: locus YAL040C, strain CLN3, active compounds read low 0.979 | locus YCL061C, strain MRC1 (second series), active compounds read low 0.999 | [1] 0.993 | locus YDR363W, strain ESC2, active compounds read low 0.954 | locus YER002W, strain NOP16, active compounds read low 1.02 | [2] 0.996 | [3] 0.993 | [4] 0.998 | locus YMR307W, strain GAS1, active compounds read low 0.997 | locus YNL128W, strain TEP1, active compounds read low 0.989 | locus YNL175C, strain NOP13, active compounds read low 0.991 | locus YNL197C, strain WHI3, active compounds read low 0.991 | locus YNL224C, strain SQS1, active compounds read low 1.01 | locus YOR083W, strain WHI5 (second series), active compounds read low 0.997

Cc1cc(C)c(I)c(C)c1
inactive: locus YAL013W, strain DEP1, active compounds read low 1 | locus YBR229C, strain ROT2, active compounds read low 1.02 | locus YDL101C, strain DUN1, active compounds read low 0.987 | [1] 0.984 | locus YEL061C, strain CIN8, active compounds read low 1.05 | [2] 0.995 | locus YHR030C, strain SLT2, active compounds read low 1.12 | locus YHR087W, strain rtc3, active compounds read low 1.09 | locus YJR043C, strain POL32, active compounds read low 1.01 | [3] 1.02 | locus YKL190W, strain CNB1, active compounds read low 0.99 | locus YLR039C, strain RIC1, active compounds read low 1.05 | locus YLR058C, strain SHM2 (second series), active compounds read low 1.02 | locus YLR085C, strain ARP6, active compounds read low 1.01 | locus YLR262C, strain YPT6, active compounds read low 1.05 | locus YML094W, strain GIM5, active compounds read low 1.02 | locus YMR219W, strain ESC1, active compounds read low 1.01 | [4] 1.02 | locus YNL153C, strain GIM3, active compounds read low 0.999 | locus YNL298W, strain CLA4 (second series), active compounds read low 1.04 | locus YNL322C, strain KRE1, active compounds read low 1 | locus YNR030W, strain Alg12, active compounds read low 1.03 | locus YPL055C, strain LGE1, active compounds read low 1.02 | locus YPL241C, strain CIN2, active compounds read low 1.02 | locus YPR135W, strain CTF4, active compounds read low 0.963
